Active and inactive are the calls of the source. Unless noted, the rule behind the calls is not given here.
Experiments:
[1] = anti-His antibody binders, primary screen, artefact control for SMM control protein annotation, biochemical, small-molecule microarray, 635 nm fluorescence (AID 1128); details: anti-His Alexa647 antibody binding, higher = more signal;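 note: score merges feature fluorescence with signal-to-noise for each printed compound spot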
[2] = tested on: Human papillomavirus type 1a E7 protein (residues 1-88); assay: HPV1a E7 small-molecule binders, primary screen, biochemical, small-molecule microarray, residues 1-88, 635 nm (AID 1129); details: small-molecule microarray binding, fluorescence 635 nm; higher = more signal
[3] = target: Focal adhesion kinase 1 (Homo sapiens) (UniProt Q05397); assay: small-molecule microarray binders of FAK, primary screen, biochemical, 635/667 nm fluorescence, BSA, DTT (AID 1130); details: PTK2 binding, 635 nm fluorescence, higher = more signal;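 note: composite of spot emission at 667 nm and signal to noise over triplicate slides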
[4] = tested on: Fibrinogen (Alexa647-labelled); assay: fibrinogen binders on compound microarrays, profiling panel, artefact control for SMM control-protein annotation, biochemical, small-molecule microarray, 635/667 nm fluorescence (AID 1131); details: fibrinogen-A647 binding fluorescence, higher = more signal;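 note: z-score merges 667 nm fluorescence with per-spot signal-to-noise over triplicate slides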
[5] = target: Follistatin (Homo sapiens) (UniProt P19883); assay: follistatin binders on small-molecule microarrays, primary screen, biochemical, small-molecule microarray, 635/667 nm fluorescence (AID 1132); details: FST binding, 635 nm fluorescence, higher = more signal
[6] = target: Fibroblast growth factor 2 (Homo sapiens) (UniProt P09038); assay: FGF2 binders on small-molecule microarrays, primary screen, biochemical, small-molecule microarray, 635/667 nm fluorescence (AID 1133); details: small-molecule microarray binding, FGF2, fluorescence 635/667; higher = more signal
[7] = mitochondrial membrane potential change in A549 cells, profiling panel, cell-based, JC-1 fluorescence, basal, 24 h, 100 nL (AID 1138); details: higher = more signal;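 note: A549 lung adenocarcinoma cells under basal conditions with no added stimulus; test concentration not given here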
Lefty1 = Lefty1 binders on small-molecule microarrays, primary screen, biochemical, small-molecule microarray, 635/667 nm fluorescence (AID 1139); details: small-molecule microarray binding, fluorescence 635/667; higher = more signal
[8] = tested on: wheat germ agglutinin (Triticum aestivum), Alexa647-labelled; assay: wheat germ agglutinin binders on compound microarrays, profiling panel, artefact control for SMM control-protein annotation, biochemical, small-molecule microarray, 635/667 nm fluorescence (AID 1140); details: WGA-A647 binding, 635 nm fluorescence, higher = more signal;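 note: score merges 667 nm feature emission with signal to noise over triplicate slides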
[9] = target: Luciferin 4-monooxygenase (Photinus pyralis) (UniProt P08659); assay: firefly luciferase enzyme inhibitors, primary screen, biochemical, luminescence, purified enzyme, 2006 set (AID 1141); details: SteadyGlo luminescence, 30 min, higher = more signal, called active from +8 up or from −8 down;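 note: cell-free assay with purified firefly luciferase at 100 ng per well in PBS; test concentration not given here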
[10] = tested on: Wnt5a (protein binding on small-molecule microarray); assay: Wnt5a binders on small-molecule microarray, primary screen, biophysical, 635/667 nm fluorescence (AID 1142); details: 635 nm fluorescence, higher = more signal;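 note: fluorescence read at 667 nm with signal to noise per printed feature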
[11] = cell viability in Huh7 cells, primary screen, cytotoxicity control for HCV replication inhibitor project, CellTiter-Glo luminescence, basal, 48 h (AID 1143); details: Huh7 HCV replicon, higher = more signal, called active from +8 up or from −8 down;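 note: Huh7 hepatoma cells carrying a hepatitis C replication reporter with no stimulus; test concentration not given here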
[12] = P. aeruginosa biofilm formation inhibitors, primary screen, PAO1 strain, BacTiter-Glo luminescence, LB-PBS (AID 1144); details: 12 h, higher = more signal
[13] = CREB reporter modulators without forskolin, primary screen, cell-based, PC12, CRE-LacZ reporter, unstimulated (AID 1145); details: no forskolin, luminescence, 4.5 h, higher = more signal, called active from +8 up or from −8 down
[14] = CREB reporter modulators under forskolin, primary screen, cell-based, PC12, CRE-LacZ reporter, forskolin-stimulated (AID 1146); details: luminescence, 4.5 h, higher = more signal, called active from +8 up or from −8 down;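 note: PC12 cells with 6xCRE LacZ reporter stimulated by forskolin 10 µM; beta-galactosidase reporter signal reflecting CREB driven transcription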
[15] = target: Streptavidin (Streptomyces avidinii) (UniProt P22629); assay: streptavidin binders on small-molecule microarray, primary screen, artefact control for SMM compound annotation, biophysical, 635/667 nm fluorescence (AID 1147); details: streptavidin binding, higher = more signal;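 note: signal reflects streptavidin binding to arrayed compounds as a control protein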
[16] = small-molecule binders of probe aInhba, primary screen, biochemical, small-molecule microarray, 635/667 nm fluorescence (AID 1148); details: higher = more signal;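 note: score merges 667nm spot fluorescence with signal-to-noise for antibody binding to printed compounds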
Torsin-1A (Homo sapiens) [17] = target: Torsin-1A (Homo sapiens) (UniProt O14656); assay: torsin A binders from cell lysate, primary screen, small-molecule microarray, wild-type, 635/667 nm (AID 1149); details: COS7 hTOR1A-WT lysate, 635 nm fluorescence, higher = more signal
Torsin-1A (Homo sapiens) [18] = target: Torsin-1A (Homo sapiens) (UniProt O14656); assay: small-molecule binders of mutant TOR1A in lysate, primary screen, cell lysate, small-molecule microarray, COS7 lysate, 635/667 nm fluorescence (AID 1150); details: COS7 hTOR1A mutant lysate, 635 nm fluorescence, higher = more signal;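 note: score pools 667 nm emission and signal to noise measuring lysate protein binding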
[19] = tested on: Sonic hedgehog protein (Shh); assay: small-molecule binders of Shh protein, primary screen, biochemical, small-molecule microarray, 635/667 nm fluorescence (AID 1151); details: small-molecule microarray binding, 635 nm fluorescence; higher = more signal;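 note: Shh protein binding to compounds spotted on small-molecule microarray slides; score combines spot fluorescence intensity with signal-to-noise across triplicate slides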

Sequence of Focal adhesion kinase 1 (Homo sapiens) (Q05397 whole entry, looked up): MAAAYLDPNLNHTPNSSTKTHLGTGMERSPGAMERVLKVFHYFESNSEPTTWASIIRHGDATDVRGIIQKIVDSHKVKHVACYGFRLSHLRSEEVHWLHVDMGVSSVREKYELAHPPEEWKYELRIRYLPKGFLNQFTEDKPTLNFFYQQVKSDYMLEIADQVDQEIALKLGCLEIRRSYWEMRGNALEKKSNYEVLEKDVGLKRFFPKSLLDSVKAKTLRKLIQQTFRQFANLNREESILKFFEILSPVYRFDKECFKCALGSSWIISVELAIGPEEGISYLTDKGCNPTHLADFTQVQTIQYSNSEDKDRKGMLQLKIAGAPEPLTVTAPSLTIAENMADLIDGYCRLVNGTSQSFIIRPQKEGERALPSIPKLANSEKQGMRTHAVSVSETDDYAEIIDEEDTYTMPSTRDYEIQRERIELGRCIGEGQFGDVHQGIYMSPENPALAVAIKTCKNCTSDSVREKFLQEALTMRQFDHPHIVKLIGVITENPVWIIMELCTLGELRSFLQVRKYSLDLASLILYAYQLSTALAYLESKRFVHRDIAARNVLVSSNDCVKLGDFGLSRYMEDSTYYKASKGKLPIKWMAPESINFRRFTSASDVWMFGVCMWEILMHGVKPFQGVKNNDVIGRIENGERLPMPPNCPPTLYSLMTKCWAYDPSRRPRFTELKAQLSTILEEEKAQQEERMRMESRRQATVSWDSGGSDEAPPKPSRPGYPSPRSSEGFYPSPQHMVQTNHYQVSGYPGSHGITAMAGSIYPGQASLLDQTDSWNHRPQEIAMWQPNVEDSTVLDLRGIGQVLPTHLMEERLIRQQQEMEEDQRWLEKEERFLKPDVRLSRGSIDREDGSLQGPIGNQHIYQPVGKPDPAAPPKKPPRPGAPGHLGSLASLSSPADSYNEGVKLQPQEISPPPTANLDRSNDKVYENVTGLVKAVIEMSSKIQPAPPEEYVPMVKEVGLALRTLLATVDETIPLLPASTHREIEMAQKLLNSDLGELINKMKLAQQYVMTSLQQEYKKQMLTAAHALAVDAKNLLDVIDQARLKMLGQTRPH
Sequence of Streptavidin (Streptomyces avidinii) (P22629 whole entry, looked up): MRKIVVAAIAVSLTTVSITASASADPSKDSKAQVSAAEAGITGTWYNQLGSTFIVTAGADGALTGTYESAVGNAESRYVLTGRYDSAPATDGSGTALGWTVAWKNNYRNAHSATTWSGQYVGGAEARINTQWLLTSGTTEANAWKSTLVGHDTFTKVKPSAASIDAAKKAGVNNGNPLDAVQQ
Sequence of Fibroblast growth factor 2 (Homo sapiens) (P09038 whole entry, looked up): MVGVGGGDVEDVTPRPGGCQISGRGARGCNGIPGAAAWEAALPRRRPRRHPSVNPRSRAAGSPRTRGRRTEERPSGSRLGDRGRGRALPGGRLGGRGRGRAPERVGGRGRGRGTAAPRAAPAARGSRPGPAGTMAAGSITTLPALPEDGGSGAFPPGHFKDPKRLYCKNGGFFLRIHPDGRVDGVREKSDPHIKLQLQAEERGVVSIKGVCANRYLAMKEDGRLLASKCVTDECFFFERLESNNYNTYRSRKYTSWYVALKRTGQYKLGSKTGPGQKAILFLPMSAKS
Sequence of Follistatin (Homo sapiens) (P19883 whole entry, looked up): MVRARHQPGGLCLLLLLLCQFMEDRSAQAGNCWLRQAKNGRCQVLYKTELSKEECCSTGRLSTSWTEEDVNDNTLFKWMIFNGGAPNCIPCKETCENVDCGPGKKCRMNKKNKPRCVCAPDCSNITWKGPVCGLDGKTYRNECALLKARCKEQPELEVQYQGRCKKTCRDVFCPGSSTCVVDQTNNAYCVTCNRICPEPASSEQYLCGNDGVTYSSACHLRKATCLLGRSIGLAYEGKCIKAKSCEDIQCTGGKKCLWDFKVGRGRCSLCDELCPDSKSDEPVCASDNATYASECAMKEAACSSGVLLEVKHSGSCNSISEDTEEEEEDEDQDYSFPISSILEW
Sequence of Torsin-1A (Homo sapiens) (O14656 whole entry, looked up): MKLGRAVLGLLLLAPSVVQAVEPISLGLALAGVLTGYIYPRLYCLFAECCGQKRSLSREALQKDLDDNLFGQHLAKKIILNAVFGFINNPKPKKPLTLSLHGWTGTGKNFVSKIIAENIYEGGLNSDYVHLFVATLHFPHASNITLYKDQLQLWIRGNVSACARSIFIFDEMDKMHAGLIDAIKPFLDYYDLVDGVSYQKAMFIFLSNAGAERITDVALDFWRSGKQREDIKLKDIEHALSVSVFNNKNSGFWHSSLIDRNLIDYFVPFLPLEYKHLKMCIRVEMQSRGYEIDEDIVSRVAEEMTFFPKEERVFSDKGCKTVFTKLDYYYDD
Sequence of Luciferin 4-monooxygenase (Photinus pyralis) (P08659 whole entry, looked up): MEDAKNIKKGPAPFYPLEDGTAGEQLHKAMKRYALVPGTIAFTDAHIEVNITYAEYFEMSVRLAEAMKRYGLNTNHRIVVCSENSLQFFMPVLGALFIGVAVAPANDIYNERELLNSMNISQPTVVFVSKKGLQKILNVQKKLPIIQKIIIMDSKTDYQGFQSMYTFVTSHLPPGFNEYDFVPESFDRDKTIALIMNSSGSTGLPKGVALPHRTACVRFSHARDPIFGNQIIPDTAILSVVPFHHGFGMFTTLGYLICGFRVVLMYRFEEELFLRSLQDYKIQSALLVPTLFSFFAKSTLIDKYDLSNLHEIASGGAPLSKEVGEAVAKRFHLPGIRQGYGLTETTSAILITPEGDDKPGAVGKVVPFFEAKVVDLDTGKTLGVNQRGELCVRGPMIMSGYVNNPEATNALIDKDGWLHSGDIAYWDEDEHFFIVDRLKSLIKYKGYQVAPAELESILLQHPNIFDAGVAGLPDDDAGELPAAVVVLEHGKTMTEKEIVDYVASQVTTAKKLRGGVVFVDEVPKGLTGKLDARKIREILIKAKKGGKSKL

SMILES	composite z-score [1]	composite z-score [2]	composite z-score [3]	composite z-score [4]	composite z-score [5]	composite z-score [6]	z-score [7]	composite z-score (Lefty1)	composite z-score [8]	z-score [9]	composite z-score [10]	z-score [11]	z-score [12]	z-score [13]	z-score [14]	composite z-score [15]	composite z-score [16]	composite z-score (Torsin-1A (Homo sapiens) [17])	composite z-score (Torsin-1A (Homo sapiens) [18])	composite z-score [19]
C[C@]1(C(=O)NCC(F)(F)F)c2ccccc2C(=O)N(Cc2ccc(OC(F)(F)F)cc2)[C@H]1c1ccc(CO)cc1	0.781	0.269	0.273	0.0709	1.13	0.358	-0.274	0.369	0.314	-0.219 (inactive)	-0.151	-2.8 (inactive)	0.382 (inactive)	0.324 (inactive)	1.3 (inactive)	0.0803	-0.128	-0.906	0.7	0.31
CCCCCN1CC=CC23O[C@@H]4C=CCOC(=O)[C@@H]4[C@H]2C(=O)N(CCCCCO)[C@@H]3C1=O (stereo not given in full)	0.584	-0.465	0.0875	-1.87	-0.232	-0.486	-0.465	0.604	0.0764	0.517 (inactive)	-0.659	-0.211 (inactive)	-1.51 (inactive)	-1.45 (inactive)	-0.151 (inactive)	-0.735	-0.213	0.459	2.16	0.32
COC(=O)[C@@H]1N=C(c2ccc(OCCCO)cc2)O[C@@H]1c1ccccc1CN=[N+]=[N-]	-0.125	0.943	0.841	0.38	0.233	-0.633	0.22	-0.119	0.939	-0.0813 (inactive)	-0.257	-1.04 (inactive)	-0.245 (inactive)	-0.268 (inactive)	0.0126 (inactive)	0.551	0.177	-1.73	-0.938	0.0121
C=C(CCCC)/C(=C/C[C@H](OC(C)=O)c1cccc(OCCO)c1)c1cc(C(=O)OC)ccc1OC	-0.799	-0.426	-0.325	0.33	0.0088	0.261	3.6	0.283	0.635	-1.64 (inactive)	-0.229	-0.845 (inactive)	0.0689 (inactive)	12.1 (active)	-0.834 (inactive)	-0.77	-0.0059	-0.552	-0.426	0.454
COc1ccc(NN2C(C(O)c3cc(C(F)(F)F)cc(C(F)(F)F)c3)C=CC3C(=O)N(C4CCCCC4)C(=O)C32)cc1 (stereo not given)	0.764	1.1	0.359	0.895	0.544	-0.0047	-0.822	-0.364	1.2	0.36 (inactive)	0.397	-2.42 (inactive)	-1.1 (inactive)	-0.723 (inactive)	-0.504 (inactive)	0.837	1.19	0.408	1.19	-0.0356
NC(=O)NCC#Cc1ccc2c(c1)[C@]1(C(=O)N2)[C@H](C(=O)N2CCCCCCC2)[C@H]2C(=O)O[C@H](c3ccccc3)[C@H](c3ccccc3)N2[C@@H]1c1ccc(O)cc1	0.0328	1.01	0.568	0.879	1.52	1.15	-1.16	0.784	1.15	-0.161 (inactive)	0.399	0.33 (inactive)	-0.209 (inactive)	0.0695 (inactive)	-0.745 (inactive)	1.05	1.51	0.529	0.676	1.22
CCCCC=C[C@@H](NC(=O)c1ccc(C(F)(F)F)cc1)c1ccccc1	0.3	-0.839	0.185	-2.63	-0.21	-0.908	0.798	-0.671	0.052	1.02 (inactive)	-0.467	-0.954 (inactive)	1.03 (inactive)	0.19 (inactive)	1.47 (inactive)	-0.683	-0.105	-0.652	-0.951	-0.845
COCCCNC(=O)[C@@H]1c2ccccc2C(=O)N(C2CCCCC2)[C@H]1c1ccc(CO)cc1	3.06	-0.668	0.183	-0.927	-0.388	-0.658	0.705	-1.19	-0.365	-0.0838 (inactive)	-0.384	-4.86 (inactive)	-0.303 (inactive)	-0.385 (inactive)	0.656 (inactive)	-0.59	-0.0963	0.691	-1.51	-0.759
C=CC[C@@]12N=C(c3ccc(OCCCO)cc3)O[C@@H]1c1ccccc1N(Cc1ccccc1)C2=O	2.52	1.17	0.986	0.8	1.55	1.44	-0.379	1.55	1.04	-2.6 (inactive)	0.711	-4.31 (inactive)	0.519 (inactive)	1.1 (inactive)	-1.66 (inactive)	0.25	0.605	1.19	0.909	2.06
C=CC[C@@]1(C(=O)N(C)C)N=C(c2ccc(OCCCO)cc2)O[C@@H]1c1ccccc1	2.63	1.24	0.356	0.3	0.0236	0.298	-0.324	-0.68	1.02	0.213 (inactive)	0.919	-1.45 (inactive)	0.442 (inactive)	0.652 (inactive)	0.535 (inactive)	-0.232	0.496	0.986	0.571	-0.0763
